Measured values reported in PubChem BioAssay (NCI).
Compounds without any hit were thinned out: in the full panel of roughly 83,000, 20% have a hit.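 Plates (96-well) were seeded with cells, treated with compound at one concentration, and incubated for 48 hours before percent growth was determined.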 A number with no mark means an inactive call. Active and inactive are the calls of the source. How the source made its calls: active means growth percent below 10; inactive means the rest.

Key:
Experiment in all cases: NCI-60 one-dose screen, 48 h (100 = growth as untreated, 0 = no growth, -100 = all killed)
Settings in all cases: 10 µM unless noted
[1] = system: SK-MEL-2 melanoma
[2] = system: EKVX NSCLC
[3] = system: SN12C renal
[4] = system: UO-31 renal
[5] = system: TK-10 renal
[6] = system: ACHN renal
[7] = system: CAKI-1 renal
[8] = system: A498 renal
[9] = system: CCRF-CEM leukemia
[10] = system: MOLT-4 leukemia

SMILES | growth [1] | growth [2] | growth [3] | growth [4] | growth [5] | growth [6] | growth [7] | growth [8] | growth [9] | growth [10]
Cc1ccc(C2CC(c3ccc(NC(=O)Nc4ccccc4)cc3)=NN2c2ccc(S(C)(=O)=O)cc2)cc1 (stereo not given) | -13.7% (active) | -2.75% (active) | -94% (active) | 3.37% (active) | 21.7% | -44.4% (active) | 5.74% (active) | -16.3% (active) | 9.5% (active) | 20.3%
O=C(N/N=C/c1ccoc1)c1[nH]c2ccc(Br)cc2c1-c1ccccc1 | -84.5% (active) | -97.6% (active) | -95.8% (active) | -82.5% (active) | -82.5% (active) | -100% (active) | -99.6% (active) | -82.9% (active) | -12.1% (active) | -5.76% (active)
CCOC(=O)/C(F)=C/C1CC1C1CCN(C(=O)OC(C)(C)C)CC1 (stereo not given) | 110% | 74.4% | 62.6% | 81.6% | 104% | 97.4% | 93.7% | 127% | 104% | 106%
O=C1CC(c2ccc(I)cc2)OC2C=Cc3ccccc3C12 (stereo not given) | 98.8% | 82.9% | 99% | 85.8% | 139% | 109% | 91.7% | 119% | 94.4% | 96%
CN(C)C(=O)c1cc(-c2ccc3ncnc(N4CCc5cc(F)c(Cl)cc54)c3c2)cnc1N | -86% (active) | -84.3% (active) | -9.32% (active) | -10.3% (active) | -69.4% (active) | 2.02% (active) | -76.5% (active) | -84.2% (active) | -20.5% (active) | -38.3% (active)
FC(F)(F)CN1CCN(CCn2c(C(F)(F)F)cc3c(Cl)ncnc32)CC1 | -89.4% (active) | 70.8% | 34.8% | -95.1% (active) | 114% | -63% (active) | 24.1% | 104% | -16.8% (active) | -39% (active)
COc1ccc(-c2nc3ccccc3n2CC(=O)N=Nc2c(O)[nH]c3ccc(OC)cc23)cc1 | 23.9% | 77.8% | 58.7% | 68.5% | 43.8% | 10.1% | -53.5% (active) | 88.3% | 62.9% | 35.8%
CN(C)c1nc(NCCNS(=O)(=O)c2ccc(C(=O)/C=C/c3ccc(F)cc3)cc2)nc(N2CCOCC2)n1 | 62.2% | 59% | 64.3% | 60.1% | 72.2% | 78.6% | 57.3% | 86.5% | 22.5% | -6.53% (active)
CS(=O)(=O)Nc1cc(-c2ccc3ncnc(N4CCc5cc(F)c(Cl)cc54)c3c2)cnc1Cl | -31.6% (active) | -23% (active) | 19.3% | 5.68% (active) | -1.98% (active) | 9.43% (active) | -8.1% (active) | -36.5% (active) | 16.7% | -47.4% (active)
CS(=O)(=O)Nc1cc(-c2ccc3ncnc(Nc4ccc(OCc5cccnc5)c(Cl)c4)c3c2)cnc1Cl | -76.7% (active) | -24.4% (active) | 8.19% (active) | 23.2% | -27% (active) | 32% | 1.71% (active) | -25.6% (active) | 11% | -50.6% (active)
COc1cc(C2CC(c3ccc(Cl)cc3)=Nc3c(N)nc(N)nc3N2)ccc1Oc1nc(Nc2ccc(F)cc2)nc(N(C)C)n1 (stereo not given) | 64.1% | 49.6% | 55.6% | 34.6% | 72.1% | 62.3% | 35.3% | 59.5% | 47% | -8.16% (active)
CC[C@]12C=CCN3CC[C@]4(C(=C(C(=O)OC)C1)Nc1cc(OC)c([C@@H]5[C@H]6O[C@H]6[C@@]6(CC)CC(C(=O)OC)=C7Nc8cc(OC)ccc8[C@@]78CCN5[C@@H]68)cc14)[C@@H]32 | 83.1% | 51.7% | 50% | 69.5% | 72.5% | 44% | 43.4% | 141% | 30.8% | 18.4%
Cc1[nH]nc2ccc3nc(-c4cnn(CCO)c4)c4c(c3c12)CCCC4 | 21.1% | 27.2% | 32.3% | 21.5% | 21.1% | 21.4% | 4.55% (active) | -7.65% (active) | 28.7% | 34%
NS(=O)(=O)c1ccc(N2N=C(c3ccc(NC(=O)Nc4ccccc4)cc3)CC2c2ccc(Br)cc2)cc1 (stereo not given) | -75.8% (active) | -95.8% (active) | -97.7% (active) | -97.2% (active) | -61.3% (active) | -100% (active) | -85.4% (active) | -79.4% (active) | 0.369% (active) | 9.26% (active)
CC(=O)c1c2c(c3ccc4c5ccccc5ccc4n13)C(=O)c1ccccc1C2=O | 93.3% | 77% | 89.9% | 59.3% | 118% | 75.6% | 85.6% | 189% | 99.9% | 90.6%
N#Cc1c(-c2ccc(F)cc2)nc(SCc2ccccc2)nc1N1CCNCC1 | -82.9% (active) | -98.3% (active) | -93.5% (active) | -82.7% (active) | -88.3% (active) | -99% (active) | -95.3% (active) | -13.8% (active) | -3.47% (active) | -0.64% (active)
CCCSc1nnc(-c2c(C)nc3sccn23)o1 | 104% | 66.8% | 87.1% | 69.9% | 113% | 84.9% | 79.4% | 92.3% | 86.3% | 94.4%
